Test results as given in PubChem BioAssay (NCI).
Several values for one entry are separate records, joined by “and”; a condition that tells them apart may be missing. Identical values can stand only once. This is part of a sample that, as a whole, favours compounds with a hit. Of some 79,000 tested, about 15% had one in any assay. Activity calls are given as the source filed them. Cut-off read from the data, not from the text of the source: active = growth inhibition above about 70%; inactive = the rest. Where a SMILES comes first, the peptide text is derived from it. [ ]: non-standard residue; d: D form. The star is where a group is joined. ξ: configuration not given here. Cbz = O=C(OCc1ccccc1)*; ξK = NCCCCC(N)C(=O)O

How the values were obtained:
[1] = NCI Yeast Anticancer Drug Screen. Data for the rad50 strain (AID 155);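 note: 0% = growth of vehicle-only cultures of the same strain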; details: S. cerevisiae rad50 strain growth inhibition, hits give high values; at 50.0 µM unless noted
Outline: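 Compounds were tested on a yeast strain with an engineered DNA damage repair alteration; the reported value is growth inhibition normalised to vehicle treatment.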

[2] = NCI Yeast Anticancer Drug Screen. Data for the mec2-1 strain (AID 157); details: S. cerevisiae mec2-1 strain, hits give high values; at 50.0 µM unless noted
Outline: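 Growth inhibition is read against vehicle-treated controls after compound exposure of the mec2-1 yeast strain, which is defective in DNA damage repair or cell cycle control.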

[3] = NCI Yeast Anticancer Drug Screen. Data for the sgs1 mgt1 strain (AID 161);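 note: 0% = growth of cultures given vehicle only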; details: S. cerevisiae sgs1 mgt1 strain, hits give high values; at 50.0 µM unless noted
Outline: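 Compounds are added to genetically altered yeast, and growth is compared with cultures given vehicle alone to give percent inhibition.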

[4] = NCI Yeast Anticancer Drug Screen. Data for the cln2 rad14 strain (AID 165);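 note: 0% = growth equal to vehicle treated cultures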; details: S. cerevisiae cln2 rad14 strain, hits give high values; at 50.0 µM unless noted
Outline: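 Growth inhibition, relative to vehicle-treated controls, is the read-out. The test organism is a yeast strain with defined genetic alterations, cln2 rad14.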

[5] = NCI Yeast Anticancer Drug Screen. Data for the bub3 strain (AID 167); details: S. cerevisiae bub3 mutant strain, hits give high values; at 50.0 µM unless noted
Outline: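 Growth of a checkpoint-deficient yeast mutant is measured after compound exposure. Values represent inhibition relative to vehicle.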

[6] = NCI Yeast Anticancer Drug Screen. Data for the mlh1 rad18 strain (AID 175); details: S. cerevisiae mlh1 rad18 strain growth inhibition, hits give high values; at 50.0 µM unless noted
Outline: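 Cells of a genetically altered yeast strain, deficient in DNA damage repair, were treated with compound. Their growth was then compared with that of vehicle-treated cultures to give inhibition.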

Measured: growth inhibition

CC(=O)OCC1OC(OC(C)=O)C(OC(C)=O)C(OC(C)=O)C1OC(C)=O (stereo not drawn)
inactive: [1] -0.8% and 33.3% | [2] 0.25% and 9.6% | [3] -17.5% and 21.1% | [4] -30.9% and 11.5% | [5] -14.4% and 5.45% | [6] -26.1% and 8.9%

Cc1ccc(O)c(-c2ccnn2-c2ccccc2)c1
inactive: [1] 20.5% | [2] 33.9% | [3] 15.1% | [4] -10.8% | [5] 5.25% | [6] 35.8%

CCOc1ccc(/C=C/C(=O)c2sc(NNC(C)=O)nc2C)cc1
inactive: [1] 20.1% | [2] 25.1% | [3] -11.6% | [4] 12.7% | [5] 25.9% | [6] 22.4%

Nc1nc(N)c2nc(SC34CC5CC(CC(C5)C3)C4)c(N)nc2n1
inactive: [1] -1.6% | [2] 2.05% | [3] -7.1% | [4] -20.8% | [5] -3.65% | [6] 1.4%

CC(=O)Nc1c(N)c2ccccc2c2ccccc12
inactive: [1] -4.2% | [2] -13.9% | [3] -22.7% | [4] 1.75% | [5] -4.5% | [6] -12.2%

CC(=O)OCC1OC(n2c(Br)nc3c(=O)[nH]c(N)nc32)C(OC(C)=O)C1OC(C)=O (stereo not drawn)
inactive: [1] -1.5% | [2] 4.3% | [3] 0.8% | [4] -14.8% | [5] -10.2% | [6] 5.6%

CC(CCO)CCCO (stereo not drawn)
inactive: [1] -22.1% | [2] -11.8% | [3] 7.35% | [4] -13.8% | [5] -26.2% | [6] -26.8%

COc1cc2c(cc1OC)NC(=O)NC(Cc1ccc3c(c1)OCO3)CC2 (stereo not drawn)
inactive: [1] 20.6% | [2] 10.8% | [3] 13.8% | [4] -47% | [5] 22.3% | [6] 27.3%

CC(C)(CO)CNC(=O)C(C)(C)CO
inactive: [1] 7.8% | [2] 14.1% | [3] -5% | [4] 21.1% | [5] 16.8% | [6] -4.4%

COc1cc(/C=C/C(=O)c2sc(Nc3ccccc3)nc2C)ccc1O
inactive: [1] 27.8% | [2] 2.8% | [3] 13.2% | [4] 0.85% | [5] 19% | [6] 28%

Cc1cccc(C(C)C)c1N1C(=O)C(=O)C(c2nc3ccccc3o2)C(=O)C1=O
inactive: [1] -5.85% | [2] 2.15% | [3] 16.1% | [4] 39.1% | [5] 16.5% | [6] 31.2%

Cc1ccc2ccccc2c1CN(C)C
inactive: [1] 4.7% | [2] -1.05% | [3] -8.6% | [4] -61% | [5] -3.45% | [6] -12.7%

Cc1ccccc1C(=O)NC(O)(C(F)(F)F)C(F)(F)F
inactive: [1] 2.4% | [2] 10.2% | [3] 14.6% | [4] 32.9% | [5] 16.9% | [6] 5.05%

CCCCCC1CC(C(C)=O)CN1c1ccc(F)cc1 (stereo not drawn)
inactive: [1] -0.95% | [2] 8.4% | [3] 11.8% | [4] 8.7% | [5] -1% | [6] -2%

CCC(C)C(NC(=O)C1CSC(C)(C)N1C=O)C(=O)OC1CCCCC1 (stereo not drawn)
inactive: [1] 38.9% | [2] -13.2% | [3] 19.1% | [4] -13.2% | [5] -4.9% | [6] 9.55%

CCC[n+]1nc2ccccc2c(=Nc2ccccc2[N+](=O)[O-])[n-]1
inactive: [1] 8.65% | [2] 8.75% | [3] 2.75% | [4] 7.8% | [5] 12.3% | [6] 2.45%

NCC(=O)NC(CCCCNC(=O)OCc1ccccc1)C(=O)O (stereo not drawn) (H-Gly-[ξK](Cbz)-OH)
inactive: [1] -6.8% | [2] 21% | [3] -10.7% | [4] -3.5% | [5] -20.1% | [6] -22.4%

Oc1cc(O)c2cc(O)c(-c3ccc(O)c(O)c3)[o+]c2c1
inactive: [1] 11.4% | [2] 2.2% | [3] 23.4% | [4] 4.1% | [5] 31.1% | [6] 28.1%

COc1ccc2[nH]c3c(=O)[nH]ncc3c2c1
inactive: [1] -1.9% | [2] -0.95% | [3] -7.5% | [4] -3.05% | [5] 9.8% | [6] 9.05%

CCCCC(CC)CCC(C)O (stereo not drawn)
inactive: [1] -6.75% | [2] -4.75% | [3] 25.6% | [4] -40.4% | [5] -16.8% | [6] -14.7%

Cc1cc(NC(=O)C(=O)Cc2nc3ccccc3s2)ccc1Cl
inactive: [1] 25.9% | [2] 12.7% | [3] 21.9% | [4] 43.9% | [5] 10.9% | [6] 19.1%

CC1(C)CC[C@]2(C(=O)O)CC[C@]3(C)C(=CC[C@@H]4[C@@]5(C)CC[C@H](O)C(C)(C)[C@@H]5CC[C@]43C)[C@@H]2C1
inactive: [1] -3.7% | [2] 4.4% | [3] -7.5% | [4] 13.2% | [5] 0.1% | [6] -3.9%

CCc1cc(C)c(C)cc1O
inactive: [1] -28.8% | [2] -31.6% | [3] -38.9% | [4] 0.5% | [5] -24.9% | [6] -22.4%

Fc1ccc(/C=C2/c3cc(Cl)ccc3-c3c(Cl)cc(Cl)cc32)cc1
inactive: [1] 44.6% | [2] 3.25% | [3] 15.7% | [4] -5.1% | [5] -3.5% | [6] 5.5%

O=C(NCCCl)NC1CCCCCC1
inactive: [1] -10.8% | [2] -3.6% | [3] -16% | [4] -9.35% | [5] -3.05% | [6] 2.05%

O=C1/C(=C/c2ccccc2)CCC2CCCCC12 (stereo not drawn)
inactive: [1] 22.1% | [2] -0.95% | [3] -0.8% | [4] -24.9% | [5] -20.1% | [6] 14.4%

O=C(COc1cc(Cl)c(Cl)cc1Cl)Nc1ccc(Cl)cc1
inactive: [1] 14.7% | [2] 19.9% | [3] 18% | [4] 17.2% | [5] 17.1% | [6] 11.2%

COc1ccc(N2C(=O)c3c(c4[nH]c5ccc(OC)cc5c4c4ccc(C(C)(C)C)cc34)C2=O)cc1
inactive: [1] -8.85% | [2] -7.95% | [3] 4.4% | [4] 7.2% | [5] -2.95% | [6] 26.6%

Nc1nc(N)c(N=O)c(Nc2ccccc2)n1
inactive: [1] 7.75% | [2] 6.9% | [3] -8.35% | [4] 0.45% | [5] 41.6% | [6] 43.4%

CCC(CC)C(O)C(C)C(C)O (stereo not drawn)
inactive: [1] 1.3% | [2] -8.8% | [3] -10.6% | [4] 4.8% | [5] -11.2% | [6] -4.75%

O=[N+]([O-])c1cccc(/C=N/Nc2ccc(S(=O)(=O)O)cc2)c1
inactive: [1] 18.6% | [2] 19.3% | [3] -1.9% | [4] 2.5% | [5] 12.7% | [6] 39.2%

Cc1cc(=O)[nH]c2[nH]c(=O)ccc12
inactive: [1] -11.4% | [2] 0.05% | [3] -1.5% | [4] -6.35% | [5] -2.2% | [6] 2%

CC(C)(C)OC(=O)COc1ccc(NC(=O)COc2ccc(Cl)c(Cl)c2)cc1
inactive: [1] -17.4% | [2] -22.2% | [3] -10.2% | [4] -28.8% | [5] -1.8% | [6] -8.6%

CC(=O)c1cccc(NC(=O)Oc2ccc(-c3ccccc3)cc2Cl)c1
active: [1] 99.2% | [2] 99.6% | [3] 99.5% | [4] 98.8% | [5] 99.5% | [6] 99.3%

COc1ccc(C(=O)CC(c2ccccc2)C(C#N)c2ccccc2)cc1 (stereo not drawn)
inactive: [1] 1.8% and -5.7% | [2] 5.6% and -8.55% | [3] -6.2% and 26.1% | [4] -107% and -72.5% | [5] 8.95% and -5.05% | [6] -7% and 8.5%

O=C(Nc1ccc(Cl)cc1Cl)c1cc2nc3ccccc3c(=O)n2c2ccccc12
inactive: [1] 29.6% | [2] 13.6% | [3] 12.1% | [4] 7.7% | [5] 17.3% | [6] 30.6%

CC(=O)NCC(C)NC(C)=O (stereo not drawn)
inactive: [1] -16.6% and -6.55% | [2] -37.4% and -15.4% | [3] -34.2% and -27.1% | [4] -6.75% and 7.7% | [5] -14.8% and -2.45% | [6] -15.2% and 8.1%

N=C(N)C1CN(CC=O)C(=O)NC1=O (stereo not drawn)
inactive: [1] -11.7% | [2] 11.1% | [3] -2.65% | [4] 24.9% | [5] -4.15% | [6] 11.8%

CC(C)OC(=O)c1ccc(CCC2=CC(=O)C(Br)=CC2=O)cc1
active: [6] 90%
inactive: [1] 50.7% | [2] 62.4% | [3] 65.5% | [4] 56% | [5] 51%

O=C(Cn1c(=O)ccn(C2OC(CO)C(O)C2F)c1=O)c1ccc(F)cc1 (stereo not drawn)
inactive: [1] -2.5% | [2] 0.3% | [3] -30.9% | [4] -48.8% | [5] 0.6% | [6] 3.1%

CC(=O)OCCN(CCOC(C)=O)CCOC(C)=O
inactive: [1] -8.4% | [2] -3.5% | [3] -3.4% | [4] -52.3% | [5] -3.4% | [6] 18.5%

Cc1ccc(=O)[nH]n1
inactive: [1] -3.25% and -31.6% | [2] -21.7% and -16.3% | [3] -9.8% and -17.8% | [4] -8.35% and -28.9% | [5] -16.1% and -27.5% | [6] 3.75% and -20%

COc1cccc2c1C(=O)c1c(O)c(CCl)cc(OC)c1C2=O
inactive: [1] 16.9% | [2] -4.6% | [3] 20.9% | [4] -33% | [5] 5.6% | [6] 14.9%

NC(=S)/N=C/C=C\c1ccccc1
inactive: [1] -10.6% | [2] 2.3% | [3] 5.25% | [4] 0.35% | [5] -13.8% | [6] -7.7%

CC(C)(C)CC(C)(C)c1ccc(O)c(CN2CCCCC2)c1
inactive: [1] 10.2% | [2] 8.55% | [3] 26.1% | [4] -6.7% | [5] 16.6% | [6] 8.65%

CCn1c(=O)n(Cc2ccccc2)c(=O)c2ccccc21
inactive: [1] 19.6% | [2] 8.95% | [3] 24.8% | [4] 10.8% | [5] -4.7% | [6] 30.3%

COc1ccc(/C=C(\C(=O)OCC(C)C)c2ccc(OC)c(OC)c2)cc1OC
inactive: [1] 2.6% | [2] -17.1% | [3] 8.5% | [4] -6.15% | [5] -7.2% | [6] 16.4%

CCCCN1CC(=O)N2CCCC(c3ccccc3)N2C(=O)C1 (stereo not drawn)
inactive: [1] 7.55% | [2] -0.95% | [3] 17.6% | [4] 15.4% | [5] 10.5% | [6] -3.5%
